Test results taken from PubChem BioAssay AID2796 (The Scripps Research Institute Molecular Screening Center, 2010).
Hit rate of the full screen: of about 320,000 compounds, about 8,000 (2.5%) were called active. Cut-off read from the data, not from the text of the source: active = activation above about 47%; inactive = the rest. The entries come from a sample that favours actives as a whole.

molecular target: Aryl hydrocarbon receptor (Homo sapiens) (UniProt P35869); experiment: AHR activators, primary screen, cell-based, luminescence, luciferase reporter, human (AID 2796); details: AHR-responsive luciferase reporter cells, at 5 µM, active compounds read high;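 note: 0% = vehicle wells and 100% = reference agonist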
Sequence (P35869 whole entry, looked up): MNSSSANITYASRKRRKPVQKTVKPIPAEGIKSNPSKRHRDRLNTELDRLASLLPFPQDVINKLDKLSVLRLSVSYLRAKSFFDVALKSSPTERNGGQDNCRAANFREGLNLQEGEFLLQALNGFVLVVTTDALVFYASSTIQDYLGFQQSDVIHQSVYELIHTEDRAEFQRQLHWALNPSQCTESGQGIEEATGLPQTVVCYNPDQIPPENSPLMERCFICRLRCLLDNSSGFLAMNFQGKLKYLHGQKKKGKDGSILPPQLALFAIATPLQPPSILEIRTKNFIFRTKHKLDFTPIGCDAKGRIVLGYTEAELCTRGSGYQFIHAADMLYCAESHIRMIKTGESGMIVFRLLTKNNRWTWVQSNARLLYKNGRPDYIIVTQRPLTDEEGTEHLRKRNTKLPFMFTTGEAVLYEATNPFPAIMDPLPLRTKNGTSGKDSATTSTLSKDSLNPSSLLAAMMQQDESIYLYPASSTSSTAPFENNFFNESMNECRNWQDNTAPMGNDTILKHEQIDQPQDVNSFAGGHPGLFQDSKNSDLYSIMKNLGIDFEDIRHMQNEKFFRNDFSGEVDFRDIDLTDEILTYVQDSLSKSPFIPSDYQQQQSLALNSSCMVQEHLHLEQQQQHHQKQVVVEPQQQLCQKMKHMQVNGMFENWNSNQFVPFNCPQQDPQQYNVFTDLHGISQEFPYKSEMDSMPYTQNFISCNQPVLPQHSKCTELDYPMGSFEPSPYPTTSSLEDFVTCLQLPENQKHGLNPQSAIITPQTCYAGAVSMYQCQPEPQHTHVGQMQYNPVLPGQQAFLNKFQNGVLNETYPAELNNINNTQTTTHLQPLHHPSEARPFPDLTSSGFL

Compound	activation
Cc1ccc2c(Cl)c(C(=O)NCCCn3ccnc3)sc2c1	55.7% (active)
c1ccc(NCc2cccc3ccccc23)nc1	67.9% (active)
CCOc1ccc(C2c3[nH]c4ccccc4c3CCN2Cc2cn(CC)nc2C)cc1 (stereo not given)	58.7% (active)
Cc1ncoc1C(=O)NCCC(c1ccccc1)c1ccccc1	2.07% (inactive)
CC(C)C(NC(=O)c1cccc(S(=O)(=O)N2CCOCC2)c1)C(=O)NCCc1ccccn1 (stereo not given)	-6.5% (inactive)
COc1ccc(S(=O)(=O)N2CCC(C(=O)NCc3ccco3)CC2)cc1C	0.76% (inactive)
CCN(CC)CCN(C(=O)c1ccc(N2C(=O)CCC2=O)cc1)c1nc2cc3c(cc2s1)OCO3	6.01% (inactive)
O=C(Nc1ccncc1)c1cc(-c2ccccn2)nc2ccc(Br)cc12	4.97% (inactive)
Cc1sc2ncn(CC(=O)NCCCC(=O)N3CCN(c4ccccc4F)CC3)c(=O)c2c1C	-0.77% (inactive)
Cc1cc(/C=C(/C#N)C(=O)Nc2ccc(Cl)cc2)c(C)n1-c1cccnc1	76% (active)
Cc1cc(C)c(/C=C2\C(=O)Nc3ccccc32)[nH]1	47% (active)
CCOC(=O)c1cccc(NC(=O)C2CCN(c3ncnc4c3nc3n4CCCCC3)CC2)c1	2.44% (inactive)
Cn1ncc(Br)c1C(=O)NCc1cccs1	-1.33% (inactive)
CSc1ncccc1C(=O)NCC(c1ccco1)N1CCCCC1 (stereo not given)	0.96% (inactive)
COc1ccc(-n2nc(C(=O)NCC(=O)N3CCN(c4ccccc4OC)CC3)c3ccccc3c2=O)c(OC)c1	3.01% (inactive)
O=C(NC1CC1)C1=C[C@H](c2c[nH]c3ccccc23)C[C@H](OCc2ccc(CO)cc2)O1	135% (active)
C[C@]12CC[C@H](O)CC1=CCC1C2CC[C@@]2(C)C1CC[C@@H]2NC(=O)CCC(=O)O (stereo not given in full)	-0.38% (inactive)
C/C(=N\N)c1c(-c2ccccc2)c2cc(Br)ccc2[nH]c1=O	2.69% (inactive)
Brc1ccc(C2CC(c3ccccc3)=Nc3ccccc3N2)cc1 (stereo not given)	104% (active)
CCOc1ccc2[nH]c(C(=O)N/N=C/c3cccc(OC)c3OC)cc2c1	33% (inactive)
Cn1ncc(Br)c1C(=O)NC1CCCC1	-3.04% (inactive)
CC(C)(C)OC(=O)C[C@@H]1C/C=C\C[C@@H](CC(=O)N(CCO)Cc2ccccc2)C(=O)N[C@H](Cc2ccccc2)COC1=O	2.29% (inactive)
C=CCn1c(C)cc(C2=NNC(=NCC)SC2)c1C	-11% (inactive)
COc1ccccc1-c1nnc(SCC(=O)Nc2ccccc2)o1	75.5% (active)

Compound	activation
Cc1nn(-c2ccccc2)c(C)c1/C=N/NC(=O)CSc1nc2ccccc2c(=O)n1-c1ccccc1	1.64% (inactive)
O=C(CN1CCN(c2ccc(Cl)cc2)CC1)NCc1cccs1	-1.24% (inactive)
Cc1cc(Br)ccc1NC(=O)CN(C)C(=O)CN1C(=O)NC2(CCCC2)C1=O	1.62% (inactive)
CN1CCc2ccccc2C1Cc1ccccc1NC(=O)c1sc2ccccc2c1Cl (stereo not given)	11.4% (inactive)
CC(c1ccco1)N(C(=O)COc1ccccc1[N+](=O)[O-])c1ccccn1 (stereo not given)	1.97% (inactive)
COCc1cc(C)nc(SCC(=O)Nc2cccc(C)c2)c1C#N	2.83% (inactive)
CCOC(=O)C1CCN(c2ncnc3c2c(-c2ccccc2)cn3-c2ccc(C)cc2)CC1	-0.73% (inactive)
CC(=O)Nc1nc2ccccc2n1Cc1ccc(C)cc1	1.47% (inactive)
C[C@H]1CN([C@@H](C)CO)C(=O)Cc2cc(NC(=O)Cc3ccccc3)ccc2O[C@H]1CN(C)S(=O)(=O)c1cccs1	-0.6% (inactive)
CCc1cc(C(=O)OC)c(NC(=O)CC2Sc3ccc(C(F)(F)F)cc3NC2=O)s1 (stereo not given)	-1.22% (inactive)
COc1ccccc1-c1cnn2c(N3CCOCC3)cc(C)nc12	34.4% (inactive)
COc1ccc(N2CCN(S(=O)(=O)c3cc4c5c(c3)C(C)C(=O)N5CCC4)CC2)cc1 (stereo not given)	-1.29% (inactive)
COc1ccc(NC(=O)c2ccco2)cc1NC(=O)c1ccc(C#N)cc1F	96.2% (active)
CCOc1ccc(N(CC(=O)NCCc2ccc(F)cc2)S(=O)(=O)c2ccccc2)cc1	0.85% (inactive)
C=CCOc1c(Br)cc(/C=N\n2nnnc2N)cc1OC	115% (active)
O=C(CSc1nc2ccccc2[nH]1)N/N=C/C=C\c1ccccc1[N+](=O)[O-]	26.7% (inactive)
C[C@@H]1CN([C@H](C)CO)C(=O)c2cc(NC(=O)NC3CCCCC3)ccc2O[C@H]1CN(C)S(C)(=O)=O	-0.98% (inactive)
O=C(N/N=C/c1cccc(Br)c1)c1ccc(N2CCCC2=O)cc1	-0.14% (inactive)
O=C(COC(=O)c1cc(=O)[nH]c2ccccc12)Nc1nc(-c2cccc(Br)c2)cs1	5% (inactive)
O=C(Cn1nc(Cc2cccnc2)c2ccccc2c1=O)NCC1COc2ccccc2O1 (stereo not given)	0.07% (inactive)
C[C@H](C(=O)CC(=O)OC(C)(C)C)[C@H](O)c1ccc(C(F)(F)F)cc1	1.94% (inactive)
CC(=O)Oc1ccc2c(=O)oc(-c3ccc([N+](=O)[O-])cc3)nc2c1	14.1% (inactive)
CC(NC(=O)CN1CCN(Cc2ccc(Cl)cc2)C1=O)c1ccc2c(c1)OCCO2 (stereo not given)	0.39% (inactive)
COc1cccc(-n2cc(C(=O)O)c3ccccc3c2=O)c1	-1.78% (inactive)

Compound	activation
CCOc1ccc(CN2CCN(Cc3ccon3)CC2CCO)cc1 (stereo not given)	7.62% (inactive)
COCCCNc1nc2c(-c3cccc(C)c3)nnn2c2ccc(Cl)cc12	69.9% (active)
CN(C)/C=C1/Nc2ccccc2C1=O	33.7% (inactive)
O=C1/C(=C/c2ccc3c(c2)OCO3)CCC/C1=C\c1ccc2c(c1)OCO2	72.7% (active)
Nc1nc(C23CC4CC(CC(C4)C2)C3)cs1	-0.51% (inactive)
Cc1ccccc1OCCC(=O)OCC(=O)NC(C)c1ccccc1 (stereo not given)	-2.01% (inactive)
CN(C)C(=O)c1ccc(NC(=O)COC(=O)c2cc3c(s2)CCCCC3)cc1	-0.09% (inactive)
CC(C)CC(=O)NC(=S)Nc1ccc(F)cc1F	-1.68% (inactive)
COc1ccccc1CCNS(=O)(=O)c1cc2c3c(c1)C(C)C(=O)N3CCC2 (stereo not given)	4.39% (inactive)
CCCN(CCc1ccccc1)C1CCc2c(O)cccc2C1 (stereo not given)	3.78% (inactive)
O=C(C1CCN(C2CCN(Cc3cccc4c3OCO4)CC2)CC1)N1CCOCC1	4.05% (inactive)
O=C(c1ccncc1)N1CCN(c2ccc3ccccc3n2)CC1	-0.88% (inactive)
O=Cc1c(NCCc2cccc(F)c2)c2ccccc2[nH]c1=O	1.73% (inactive)
N#Cc1cc([N+](=O)[O-])ccc1NC(=O)COC(=O)c1cnccn1	10.8% (inactive)
Cc1cccc(/C=N/NC(=O)CNc2cccc3ccccc23)n1	46% (inactive)
CC1CC(C)CN(C(=O)C2CC(=O)N(c3ccc(F)cc3)C2)C1 (stereo not given)	-4.43% (inactive)
N#C/C(=C\c1cccnc1)C(=O)Nc1ccc(SC(F)F)cc1	3.63% (inactive)
CC1=NNC(=O)C1CC(=O)N/N=C/c1ccncc1 (stereo not given)	-0.52% (inactive)
O=C(COc1ccccc1F)NNC(=O)c1cc(Br)ccc1Cl	4.62% (inactive)
COc1ccc(Br)cc1C(=O)NC(=S)Nc1cc(-c2nc3ccccc3[nH]2)ccc1C	36.6% (inactive)
COc1cccc(NC(=S)N(CCc2c(C)[nH]c3ccccc23)Cc2ccco2)c1	12% (inactive)
Cc1cc2c(=O)n(C)c(SCC(=O)c3cc4ccccc4o3)nc2s1	15.9% (inactive)
O=C(NC1CC1)C(Cc1ccccc1)NS(=O)(=O)c1ccccc1F (stereo not given)	3.6% (inactive)
CC(=O)Oc1cccc(C(=O)Nc2ccccc2NC(=O)c2cccc(OC(C)=O)c2)c1	2.51% (inactive)

Compound	activation
COc1ccc(Nc2nc(-c3cccnc3)nc3ccccc23)cn1	-0.65% (inactive)
COc1ccc(OCC(=O)Nc2cc(C)c(Cl)cc2OC)c([N+](=O)[O-])c1	3.52% (inactive)
COc1ccc(/C=N\NC(=O)c2sc(N)nc2C)cc1OC	77.3% (active)
CN(c1ccc(OCC(=O)OCC(=O)Nc2cccc([N+](=O)[O-])c2)cc1)S(=O)(=O)c1ccc(F)cc1	2% (inactive)
CC(=O)Nc1cccc(Nc2nc(-c3cccs3)nc3ccccc23)c1	51.4% (active)
Cc1cc(=O)oc2c(C(=O)c3ccccc3)c(OCC(N)=O)ccc12	3.98% (inactive)
O=C1c2cccc3cccc(c23)C(=O)N1c1cccc(O)c1	-1.76% (inactive)
Cc1ccc(S(=O)(=O)c2nc(NCCCn3ccnc3)sc2Cl)cc1	9.5% (inactive)
COC(=O)c1sccc1NC(=O)COc1ccc(Cl)cc1	3.07% (inactive)
O=C(NCc1ccco1)c1nc2ncccn2n1	-0.33% (inactive)
O=C(NCCCn1ccnc1)Nc1ccc(Cl)cc1Cl	69.2% (active)
Cc1cccc(NC(=S)NCc2ccc3[nH]c4c(c3c2)CCCC4)c1	68% (active)
CN(CCc1ccccc1)C(=O)c1cccc(NC(=O)Cc2ccc([N+](=O)[O-])cc2)c1	-0.06% (inactive)
COc1ccc(CNC(=O)CNC(=O)c2sc3ccccc3c2Cl)cc1OC	-3.5% (inactive)
CC(C)c1ccc(NC(=S)NC2CC3C=CC2C3)cc1 (stereo not given)	7.48% (inactive)
Cc1cc(Nc2ccc(Cl)cc2)nc(N2CCOCC2)n1	69.5% (active)
Cc1ccc(NC(=O)c2cnc(SCC(=O)NCC3CCCO3)n(C)c2=O)cc1 (stereo not given)	16.3% (inactive)
COc1ccccc1C(=O)Nc1ccc(NC(=O)c2ccco2)c(C)c1	40.4% (inactive)
CCOc1ccccc1NC(=O)Nc1cc(OC)ccc1OC	71% (active)
CN(CC(=O)Nc1ccc(Cl)cc1)C(=O)c1ccc(COc2ccccc2)cc1	0.65% (inactive)
O=C(Nc1ccc(C(=O)O)cc1)/C(=C\c1ccccc1)NC(=O)c1ccc(Br)cc1	-2.04% (inactive)
O=C(O)CCC(=O)NCc1ccc2[nH]c3c(c2c1)CCCC3	1.38% (inactive)
Cc1nnc2n1N=C(c1ccccc1)CS2	1.52% (inactive)
